# Results published in ChEMBL document CHEMBL4513216, “Probing the Open Global Health Chemical Diversity Library for Multistage-Active Starting Points for Next-Generation Antimalarials” (ACS Infect Dis, 2020).
# In all, about 69,000 compounds went through this assay and about 8,600 (12%) showed an effect of 50% or more. Many of the other results were omitted from the sample, so strong results are more common in it than they were.
# Tested on: Plasmodium berghei
# Test: Screen against P. berghei liver stage (PbLuc), transformed with Luciferase, at 10uM
# Assay type: functional, HepG2
# Conditions: tested at 10 uM
row,SMILES,INHIBITION
1,CN(C)Cc1cn2c(n1)CN(CC1CCCC1)CC2,29%
2,CN(C(=O)Cc1c[nH]c2ccccc12)C1CCN(c2ccccn2)CC1,53.8%
3,CC(C)NC(=O)N1CCC2(COCc3cnc(-c4cccnc4)nc32)C1 (stereo unspecified),38.1%
4,Cc1cccc(C(=O)NCc2ccc(CS(N)(=O)=O)cc2)n1,-33.9%
5,O=C(Cc1ccn[nH]1)Nc1cncc(Br)c1O,22.6%
6,Cc1cc(-c2cnc(N3CCC(O)CC3)nc2-c2cccnc2C)on1,11.1%
7,CCC(NC1CCCC1)c1ccc(S(C)(=O)=O)cc1 (stereo unspecified),22.1%
8,COc1ccc(Br)c(C(=O)NCC2CCN(S(=O)(=O)C3CC3)CC2)c1,38.5%
9,Cc1ccccc1CCCN(C)S(C)(=O)=O,24.2%
10,Cc1c(Cl)c(C(F)(F)F)nn1C(C)C(=O)NN1CCN(C)CC1 (stereo unspecified),35.7%
11,COc1cccc(-c2ncc3c(n2)N(C)CCN(CCN(C)C)C3=O)c1,57.5%
12,CNC(=O)C1(CCCc2cnccn2)CCN1Cc1ccc(C)cc1 (stereo unspecified),24.585%
13,COc1ccc2c(c1)CCCN2C(=O)CNCC1CN(C)CCO1 (stereo unspecified),-39.2%
14,c1cc(C2CN(C3CCCC3)C2)n[nH]1,7.4%
15,Cc1nc(C)n(CC2CCCN2Cc2nc(-c3ccoc3)no2)n1 (stereo unspecified),7.925%
16,COc1ccc(OC2CCN(c3ccncc3)CC2)cc1,55.1%
17,Cc1cc(N2CCC(O)(C(=O)O)CC2)nc2ccccc12,32.2%
18,CCOCCCn1c(NC(=O)c2cc(C)on2)nc2ccccc21,64.9%
19,c1ccc(Cc2noc(CN3CCOC(Cn4cncn4)C3)n2)cc1 (stereo unspecified),13.3%
20,CN1CCN(Cc2ccncc2)C(=O)C12CCN(c1nccs1)CC2,58.5%
21,CN1CCN(c2cc(Sc3cccs3)nc(N)n2)CC1CCO (stereo unspecified),50.2%
22,Cc1ccsc1CN(CCN(C)C)Cc1ccccn1,35.1%
23,CC(C)(C)C(=O)NCC(=O)NCCc1nc(C(F)(F)F)cs1,15%
24,Cc1cc(N(C)C)nc(N2CCn3c(nnc3C3CC3)C2)n1,21.2%

row,SMILES,INHIBITION
1,Clc1snnc1CN1CCCCC1Cn1cncn1 (stereo unspecified),10.8%
2,Cc1csc2ncc(-c3ccnc(N4CCCN(C)CC4)n3)c(=O)n12,26.3%
3,O=C(CCCOc1cccc(F)c1)N1CCCC(n2cncn2)C1 (stereo unspecified),-49.5%
4,N#CC1(C(=O)N2CCCN(Cc3cscn3)CC2)CCCCC1,-54.6%
5,CC1(c2ccccc2)CCCN(Cc2cncn2C2CCCC2)C1 (stereo unspecified),89.6%
6,Cc1cc(C)n(C2CCCN(C(=O)Cc3cccs3)C2)n1 (stereo unspecified),-5.25%
7,Cc1nc2ccc(C(=O)N3CCn4c(C)nnc4C3)cc2nc1C,1.56%
8,CS(=O)(=O)N1CCC(c2nnc3ccc(C(=O)NC4CCC4)cn23)C1 (stereo unspecified),37.3%
9,CN(Cc1ccccn1)C1CC2(CCN(Cc3ccccn3)CC2)C1,47.4%
10,CN(Cc1ccc2c(c1)OCO2)C(=O)C1CC(c2cccc(F)c2)=NO1 (stereo unspecified),-14.3%
11,CCO[C@@H]1CO[C@@]2(CCCN(C(=O)COc3ccccc3OC)C2)C1,15.8%
12,Cc1cc2ccncc2n1CC1(O)CCN(C(=O)c2cccnc2)CC1,9.98%
13,Cc1ccc(CN2CCN(C3CCC3)CC2CCO)o1 (stereo unspecified),46.6%
14,CN(C)c1ccc(C(=O)N2CCN(c3cnccn3)CC2)cn1,2.1%
15,CCC(Nc1nccc(C2CCCC2)n1)c1ccccn1 (stereo unspecified),22.5%
16,Cc1noc(C2CCCN(Cn3cc(Br)cn3)C2)n1 (stereo unspecified),-12.2%
17,CCS(=O)(=O)N1CCc2ccc(NC(=O)Nc3ccc(F)cc3F)cc21,72.6%
18,Cc1nc(C)n(C2CCCN(C(=O)c3csc(C(C)C)n3)C2)n1 (stereo unspecified),40.3%
19,O=c1[nH]cc(Nc2ccccc2)c(=O)[nH]1,43.8%
20,CN1CCN([C@@H]2CCN(Cc3ccc4cc(F)ccc4n3)C[C@H]2O)CC1,-13.5%
21,Cn1cc(Br)c(=O)c(NS(=O)(=O)c2ccc(Cl)cc2)c1,-4.68%
22,CCNC(=O)N(C)C(c1cccnc1)C(C)C (stereo unspecified),63.5%
23,Cc1nc(CN2CCCC(CCc3ccccc3C(F)(F)F)C2)co1 (stereo unspecified),74.5%
24,NC(=O)CN1CCOCC(Cc2cccc(F)c2)C1 (stereo unspecified),-44.2%

row,SMILES,INHIBITION
1,CN(C)c1cc(CNC(=O)Nc2cccnc2N2CCCC2)ccn1,-60.4%
2,Fc1ccc(CN2CCO[C@H]3[C@H](OCC4CCCC4)CC[C@@H]32)cc1,66.8%
3,CCn1nc(C)c2nc(C(C)C)nc(N3CCCC3)c21,15.4%
4,CCCNC(=O)c1cc(C(C)C)nc(N2CCCC2)n1,32.5%
5,CSc1ccc(CNC(c2ccccc2F)c2nccn2C)cc1 (stereo unspecified),-27.24%
6,Cc1c(C(=O)O)cnn1-c1ccc(-c2nc(C(C)C)no2)cn1,-44.7%
7,O=C(CCc1cncc(F)c1)NS(=O)(=O)c1ccc(F)cc1F,30.3%
8,CCNc1ncc(CN2C[C@H](C3CC3)[C@@H](N)C2)cn1,23.9%
9,O=C(NCC1CC1)[C@H]1CC[C@@H]2[C@@H](CCN2Cc2ccoc2)O1,26.8%
10,Cc1cccc(-c2nc(C)nn2CC(=O)NC(C)C)c1,22.3%
11,COc1cccc(CNc2c(C)nn(C(C)C)c2C)c1,31.3%
12,CS(=O)(=O)N1CCC2(CCN(C(=O)c3cccs3)CC2)CC1,32.1%
13,COc1ccc(-c2nc3c([nH]2)CCNC3C(=O)O)c2ccccc12 (stereo unspecified),55.4%
14,O=C(c1n[nH]c2c1CN(C1CCOC1)CC2)N1CCCC1 (stereo unspecified),12.4%
15,COC1COC2(CCN(C(=O)c3cocn3)CC2)C1 (stereo unspecified),39.4%
16,CCc1ccc(CN2CCC3(CC(C(=O)NCC(C)C)=NO3)C2)o1 (stereo unspecified),32.5%
17,CSc1ccccc1C(=O)N(C)Cc1nncn1C(C)C,37.4%
18,CC(C)CC(CO)NS(=O)(=O)Cc1ccon1 (stereo unspecified),23.8%
19,CNC(=O)[C@@H]1[C@@H](c2ccccc2)CN2CCN(Cc3cc(C)no3)C[C@H]12,31.3%
20,CC(C)(C)CCNc1nccc(-c2c[nH][nH]c2=O)n1,57.5%
21,CCc1ncnc2c1CCN(C(=O)c1cccn1C)CC2,64.9%
22,Cc1nc(C)n(CC2CCCN2CCOc2ccc(F)cc2)n1 (stereo unspecified),-32%
23,CN1CCOC(CN(C(=O)CCCn2cccn2)c2nccs2)C1 (stereo unspecified),-14.6%
